The values that follow come from PubChem BioAssay (NCATS).

The nature of assay [1]: Primary qHTS for inhibitors of SARS-S pseudo-typed particle cell entry (AID 1479145). Note: nearly all actives have a fitted effect of over 45% in size.
A short description of assay [2]: Primary qHTS for Huh7 cytotoxicity: counterscreen for inhibitors of MERS-S pseudotyped particle cell entry (AID 1479147). (In general: In qHTS, concentration-response curves come from the screen itself.)
The nature of assay [3]: Primary qHTS for inhibitors of MERS-S pseudo-typed particle cell entry (AID 1479149). Note: nearly all actives have a fitted effect of over 60% in size. Note: potency is the fitted concentration of half-maximal effect.
Assay [4] in a line: Primary qHTS for Vero E6 cytotoxicity: counterscreen for inhibitors of SARS-S pseudo-typed particle cell entry (AID 1479150).

Structures are written as SMILES. Results filed as inconclusive are left out. A number with no mark means an inactive call. Calls of active or inactive are those of the source. Calls come from the whole dose curve.
% is set by controls: 0 for no effect and ±100 for the full control effect.

`C[C@]12C=CC(=O)C=C1CC[C@@H]1[C@@H]2[C@@H](O)C[C@@]2(C)[C@H]1CC[C@]2(O)C(=O)CO`: the Potency entry in assay [1], in assay [2], in assay [3] and in assay [4] was “inactive” in each case.

For the compound `CCCCOCCOC(=O)c1cccnc1`, the Potency result in assay [1], in assay [2], in assay [3] and in assay [4] was “inactive” each time.

As to `CN(C)CCOC(=O)COc1ccc(Cl)cc1`, the Potency entry in assay [1], in assay [2], in assay [3] and in assay [4] was “inactive” in each case.

Regarding `C[C@@H]1C[C@H]2[C@@H]3C[C@H](F)C4=CC(=O)C=C[C@]4(C)[C@@]3(F)[C@@H](O)C[C@]2(C)[C@@]1(O)C(=O)CO`, the Potency entry in assay [1], in assay [2], in assay [3] and in assay [4] was “inactive” each time.

`CC(=O)OCC(=O)[C@@]1(O)[C@H](OC(C)=O)C[C@H]2[C@@H]3CCC4=CC(=O)C=C[C@]4(C)[C@@]3(F)[C@@H](O)C[C@@]21C`: the Potency result in assay [1], in assay [2], in assay [3] and in assay [4] was “inactive” each time.

Take `CC1(C)O[C@@H]2C[C@H]3[C@@H]4CCC5=CC(=O)C=C[C@]5(C)[C@@H]4[C@@H](O)C[C@]3(C)[C@]2(C(=O)CO)O1`: the Potency result in assay [1], in assay [2], in assay [3] and in assay [4] was “inactive” throughout.

With `O=C(O)C(S)C(S)C(=O)O` (stereo not given), the Potency result in assay [1], in assay [2], in assay [3] and in assay [4] was “inactive” in each case.

Consider `CCCCC(CC)COC(=O)c1ccccc1O` (stereo not given), for which the Potency entry in assay [1], in assay [2], in assay [3] and in assay [4] was “inactive” in each case.

For `NC[C@H]1O[C@H](O[C@H]2[C@H](O[C@@H]3O[C@H](CO)[C@@H](O)[C@H]3O)C(O)[C@H](N)C[C@@H]2N)[C@H](N)[C@@H](O)[C@@H]1O` (stereo not given in full), the outcome in assay [1], in assay [2] and in assay [3] was “inactive [at 11.4 µM]” each time. In addition, the activity change, negative = cytotoxicity in assay [4] is 0.563% [at 11.4 µM].

As to `Cc1noc(NS(=O)(=O)c2ccc(N)cc2)c1C`, the Potency result in assay [1], in assay [2], in assay [3] and in assay [4] was “inactive” throughout.

On to `O=c1cc(O)c(Cl)c[nH]1`, for which the Potency entry in assay [1], in assay [2], in assay [3] and in assay [4] was “inactive” in each case.

In the case of `CC(C)(Oc1ccc(C2CC2(Cl)Cl)cc1)C(=O)O` (stereo not given), the Potency result in assay [1], in assay [2], in assay [3] and in assay [4] was “inactive” throughout.

For `NC(=O)N1c2ccccc2C=Cc2ccccc21`, the Potency result in assay [1], in assay [2], in assay [3] and in assay [4] was “inactive” in each case.

As for `Cc1ccc(C(=O)C(=O)O)cc1C`, the Potency entry in assay [1], in assay [2], in assay [3] and in assay [4] was “inactive” each time.

Regarding `O=C(NCC1CCCCN1)c1cc(OCC(F)(F)F)ccc1OCC(F)(F)F` (stereo not given), the Potency result in assay [1], in assay [2], in assay [3] and in assay [4] was “inactive” throughout.

Regarding `O=S(=O)(O)CCS`, the Potency result in assay [1], in assay [2], in assay [3] and in assay [4] was “inactive” each time.

For the compound `C[N+](C)(CCOc1ccccc1)Cc1cccs1`, the Potency result in assay [1], in assay [2], in assay [3] and in assay [4] was “inactive” each time.

`Cc1ccc(Cl)c(Nc2ccccc2C(=O)O)c1Cl`: the Potency entry in assay [1], in assay [2], in assay [3] and in assay [4] was “inactive” throughout.

Regarding `COC(=O)/C=C\C(=O)OC`, the Potency entry in assay [1], in assay [2], in assay [3] and in assay [4] was “inactive” in each case.

As for `NS(=O)(=O)c1cc2c(cc1Cl)NC(C(Cl)Cl)NS2(=O)=O` (stereo not given), the Potency entry in assay [1], in assay [2], in assay [3] and in assay [4] was “inactive” in each case.

For the compound `O=C(Oc1ccccc1C(=O)O)c1ccccc1O`, the Potency result in assay [1], in assay [2], in assay [3] and in assay [4] was “inactive” each time.

As to `CN(C)CCOC(=O)C(c1ccccc1)C1(O)CCCC1` (stereo not given), the Potency result in assay [1], in assay [2], in assay [3] and in assay [4] was “inactive” each time.

Take `NS(=O)(=O)c1cc2c(cc1C(F)(F)F)NC(Cc1ccccc1)NS2(=O)=O` (stereo not given): the Potency entry in assay [1], in assay [2], in assay [3] and in assay [4] was “inactive” in each case.

For `CC(C)CN(C[C@@H](O)[C@H](Cc1ccccc1)NC(=O)O[C@H]1CO[C@H]2OCC[C@H]21)S(=O)(=O)c1ccc(N)cc1`, the Potency entry in assay [1], in assay [2], in assay [3] and in assay [4] was “inactive” in each case.

Consider `NS(=O)(=O)c1cc(-c2nn[nH]n2)c(NCc2cccs2)cc1Cl`, for which the Potency result in assay [1], in assay [2], in assay [3] and in assay [4] was “inactive” throughout.

Consider `Cc1c(F)c(N2CCNC(C)C2)cc2c1c(=O)c(C(=O)O)cn2C1CC1` (stereo not given), for which the Potency entry in assay [1], in assay [2], in assay [3] and in assay [4] was “inactive” throughout.

Take `CC1(C)O[C@@H]2C[C@H]3[C@@H]4C[C@H](F)C5=CC(=O)C=C[C@]5(C)[C@@]4(F)[C@@H](O)C[C@]3(C)[C@]2(C(=O)CO)O1`: the Potency entry in assay [1], in assay [2], in assay [3] and in assay [4] was “inactive” throughout.

As to `CO/N=C(\C(=O)N[C@@H]1C(=O)N2C(C(=O)O)=C(C[N+]3(C)CCCC3)CS[C@H]12)c1csc(N)n1`, the Potency result in assay [1], in assay [2], in assay [3] and in assay [4] was “inactive” in each case.

For the compound `CCC[C@@]1(CCc2ccccc2)CC(O)=C([C@H](CC)c2cccc(NS(=O)(=O)c3ccc(C(F)(F)F)cn3)c2)C(=O)O1`, the Potency entry in assay [1], in assay [2], in assay [3] and in assay [4] was “inactive” each time.

As for `Cc1c(I)c(=O)n(-c2ccccc2)n1C`, the Potency entry in assay [1], in assay [2], in assay [3] and in assay [4] was “inactive” in each case.

For the compound `C/C(=N\O)[C@@H](C)NCC(C)(C)CN[C@H](C)/C(C)=N/O`, the Potency result in assay [1], in assay [2], in assay [3] and in assay [4] was “inactive” each time.

As to `CCCCCCOc1ccccc1C(N)=O`, the Potency result in assay [1], in assay [2] and in assay [4] was “inactive” in each case. In addition, the Potency in assay [3] was 20 µM (active).

As for `CCc1cccc(CC)c1NC(=O)CN(CC(=O)O)CC(=O)O`, the Potency result in assay [1], in assay [2], in assay [3] and in assay [4] was “inactive” in each case.

Regarding `Nc1ccc(C(=O)Oc2ccccc2)c(O)c1`, the Potency entry in assay [1], in assay [2], in assay [3] and in assay [4] was “inactive” in each case.

For the compound `CCCNC(C)C(=O)Nc1ccccc1C` (stereo not given), the Potency entry in assay [1], in assay [2], in assay [3] and in assay [4] was “inactive” each time.
